{"source": "paper PMC4336329", "about": "(PLoS ONE, 2015)", "note": "About 14,000 (4.5%) of roughly 310,000 compounds showed an effect of 50% or more. The effect is printed as a negative number. This excerpt belongs to a sample that is enriched for strong results.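 Further: peak tail current of the secondary pulse compared with the same well before compound.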", "data": [{"biological_target": "human ether-à-go-go-related gene (hERG) potassium channel (human, UniProt Q12809)", "sequence (Q12809 whole entry, looked up)": "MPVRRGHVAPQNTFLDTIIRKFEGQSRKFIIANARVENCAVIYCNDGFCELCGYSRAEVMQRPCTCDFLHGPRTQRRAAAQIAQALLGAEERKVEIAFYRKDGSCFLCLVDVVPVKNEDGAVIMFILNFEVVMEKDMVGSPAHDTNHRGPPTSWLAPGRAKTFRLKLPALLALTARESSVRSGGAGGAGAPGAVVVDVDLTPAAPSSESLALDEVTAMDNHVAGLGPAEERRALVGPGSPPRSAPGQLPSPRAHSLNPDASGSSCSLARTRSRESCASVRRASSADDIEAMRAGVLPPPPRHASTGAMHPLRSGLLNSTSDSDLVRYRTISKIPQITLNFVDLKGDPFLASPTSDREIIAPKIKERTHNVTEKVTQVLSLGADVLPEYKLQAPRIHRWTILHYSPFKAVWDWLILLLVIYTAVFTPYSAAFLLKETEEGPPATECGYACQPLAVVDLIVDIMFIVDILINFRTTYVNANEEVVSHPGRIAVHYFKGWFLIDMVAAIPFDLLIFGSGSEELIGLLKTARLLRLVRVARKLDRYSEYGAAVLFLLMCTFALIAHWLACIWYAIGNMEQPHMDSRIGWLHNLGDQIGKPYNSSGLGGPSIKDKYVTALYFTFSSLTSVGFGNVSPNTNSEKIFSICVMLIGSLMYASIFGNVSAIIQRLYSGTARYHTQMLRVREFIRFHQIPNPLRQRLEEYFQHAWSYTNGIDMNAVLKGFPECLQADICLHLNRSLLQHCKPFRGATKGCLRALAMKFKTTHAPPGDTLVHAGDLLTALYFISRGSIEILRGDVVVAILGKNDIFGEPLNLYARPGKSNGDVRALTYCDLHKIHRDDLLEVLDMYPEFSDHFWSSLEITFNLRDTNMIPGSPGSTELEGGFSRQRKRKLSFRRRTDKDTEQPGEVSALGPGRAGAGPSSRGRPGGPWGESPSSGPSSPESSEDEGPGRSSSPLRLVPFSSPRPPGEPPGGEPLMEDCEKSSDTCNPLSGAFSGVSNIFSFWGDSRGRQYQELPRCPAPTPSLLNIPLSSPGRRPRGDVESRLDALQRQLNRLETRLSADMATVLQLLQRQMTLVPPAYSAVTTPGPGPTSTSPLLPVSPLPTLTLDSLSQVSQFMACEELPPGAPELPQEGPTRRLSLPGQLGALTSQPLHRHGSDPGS", "test": "primary screen, population patch clamp on CHO cells stably expressing hERG; higher = less effect of the substance", "units": {"hERG current change (%, negative = inhibition) at 10uM": "%"}, "values": [{"molecule": "COc1ccc(-c2n[nH]c(=S)n2C2CCCCC2)cc1", "hERG current change (%, negative = inhibition) at 10uM": 20.2}, {"molecule": "COc1ccc(-n2c(SCC(=O)Nc3ccc4c(c3)OCO4)nc3c(c2=O)SCC3)cc1", "hERG current change (%, negative = inhibition) at 10uM": -10.9}, {"molecule": "CCOC(=O)C1CCN(C(=O)c2ccc(SC)cc2OC)CC1", "hERG current change (%, negative = inhibition) at 10uM": -19.8}, {"molecule": "O=C(Nc1ccc(C(=O)O)cc1)/C(=C\\c1ccc2c(c1)OCO2)NC(=O)c1ccccc1", "hERG current change (%, negative = inhibition) at 10uM": 22}, {"molecule": "COC(=O)C1CCN(Cc2cc(=O)oc3cc(OC)ccc23)CC1", "hERG current change (%, negative = inhibition) at 10uM": -17.8}, {"molecule": "CCCCc1ncc(CN2CCC(CC3CCCCO3)(C(=O)OCC)CC2)[nH]1", "note": "(stereo not drawn)", "hERG current change (%, negative = inhibition) at 10uM": -45}, {"molecule": "O=[N+]([O-])c1cccc(-c2c(-c3ccccc3)ncc3cc(F)ccc23)c1", "hERG current change (%, negative = inhibition) at 10uM": 0.428}, {"molecule": "COCCCn1c(SCC(=O)Nc2cccc(C(=O)OC)c2)nnc1-c1ccncc1", "hERG current change (%, negative = inhibition) at 10uM": -15.8}, {"molecule": "O=C(O)CCN1C(=O)CC(N2C(=O)/C(=C/c3ccc(Cl)cc3)SC2=S)C1=O", "note": "(stereo not drawn)", "hERG current change (%, negative = inhibition) at 10uM": 18.8}, {"molecule": "CCOCCCN(C(=O)Cn1nnc(-c2ccc(OC)c(OC)c2)n1)C(C(=O)NCC1CCCO1)c1ccc(F)cc1", "note": "(stereo not drawn)", "hERG current change (%, negative = inhibition) at 10uM": -12.8}, {"molecule": "CC(C)N(Cc1ccccc1)C(=O)C1CCCN(c2ncnc3c2nc2n3CCCCC2)C1", "note": "(stereo not drawn)", "hERG current change (%, negative = inhibition) at 10uM": -44.3}, {"molecule": "O=c1c2ccccc2nnn1COc1ccc(Cl)cc1Br", "hERG current change (%, negative = inhibition) at 10uM": 22.2}, {"molecule": "CC(NC(=O)c1cc2cc(Cl)ccc2oc1=N)c1ccccc1", "note": "(stereo not drawn)", "hERG current change (%, negative = inhibition) at 10uM": 7.55}, {"molecule": "COc1cccc(/C=C2/C(=O)NN(c3ccc(C)c(C)c3)C2=O)c1", "hERG current change (%, negative = inhibition) at 10uM": -3.01}, {"molecule": "CCCCCNC(=O)Cc1ccc(OC)cc1", "hERG current change (%, negative = inhibition) at 10uM": 1.41}, {"molecule": "O=C(NC1CCCCC1)C(c1ccco1)N(C(=O)c1csnn1)c1cccc(Cl)c1", "note": "(stereo not drawn)", "hERG current change (%, negative = inhibition) at 10uM": 4.93}, {"molecule": "COC(=O)C1=C(c2ccc(F)cc2OCc2ccccc2)C[C@@H]2CC[C@H]1N2C(=O)NC1CC1", "hERG current change (%, negative = inhibition) at 10uM": -10.4}, {"molecule": "Cc1ccc(S(=O)(=O)CC(=O)N2CCN(c3ccc(F)cc3)CC2)cc1", "hERG current change (%, negative = inhibition) at 10uM": -51.5}, {"molecule": "O=C(O)c1ccc(Oc2ccc(C(F)(F)F)cn2)cc1", "hERG current change (%, negative = inhibition) at 10uM": 17.5}, {"molecule": "Cc1ccc(OCCn2c(=O)cnc3ccccc32)cc1", "hERG current change (%, negative = inhibition) at 10uM": -9.95}, {"molecule": "CCOC(=O)c1[nH]c(C)c(C(=O)OCCN2C(=O)c3ccccc3C2=O)c1C", "hERG current change (%, negative = inhibition) at 10uM": -1.16}, {"molecule": "COc1ccc(F)c(CN(C)CC2CCCN(CCc3ccc(F)cc3)C2)c1", "note": "(stereo not drawn)", "hERG current change (%, negative = inhibition) at 10uM": -73.4}, {"molecule": "CCN(C(=O)COC(=O)CSc1ccc(F)cc1)c1c(N)n(Cc2ccccc2)c(=O)[nH]c1=O", "hERG current change (%, negative = inhibition) at 10uM": 10.9}, {"molecule": "CCCc1nc2oc3c(=O)[nH]cnc3c2c2c1CCCC2", "hERG current change (%, negative = inhibition) at 10uM": -56.5}, {"molecule": "CCc1ccc(NC(=O)CN2CCC(C(=O)c3ccc(OC)cc3)CC2)cc1", "hERG current change (%, negative = inhibition) at 10uM": -62.8}, {"molecule": "Oc1ccc(-c2sc(Nc3ccccc3)n[n+]2-c2ccc(F)cc2)cc1.[Cl-]", "hERG current change (%, negative = inhibition) at 10uM": -1.63}, {"molecule": "CCN1CCN(C(CNS(=O)(=O)c2ccc(Br)cc2)c2cccnc2)CC1", "note": "(stereo not drawn)", "hERG current change (%, negative = inhibition) at 10uM": -65.8}, {"molecule": "COC(=O)C1=C(C(=O)c2ccccc2)C(c2cccs2)n2nnnc2N1", "note": "(stereo not drawn)", "hERG current change (%, negative = inhibition) at 10uM": 19.8}, {"molecule": "CCCCOc1ccc(-c2nnc(N)s2)cc1", "hERG current change (%, negative = inhibition) at 10uM": 2.84}, {"molecule": "CC1(C)C(=O)N(c2ccccc2)C(=O)c2ccccc21", "hERG current change (%, negative = inhibition) at 10uM": 9.68}, {"molecule": "COc1ccc(-c2cc3ccccc3n2CC(O)CN2CCCCC2)cc1.O=C(O)C(=O)O", "note": "(stereo not drawn)", "hERG current change (%, negative = inhibition) at 10uM": -79.6}, {"molecule": "CC(/C=C/c1ccco1)=N\\NC(=O)CNc1cccc(C)c1", "hERG current change (%, negative = inhibition) at 10uM": 18.1}, {"molecule": "CCN1C(=O)C(CC(=O)Nc2ccc(OC)cc2)N(Cc2cccnc2)C1=S", "note": "(stereo not drawn)", "hERG current change (%, negative = inhibition) at 10uM": -2.39}, {"molecule": "Cc1ccc(OCCNC(=O)Cc2ccc(S(=O)(=O)N3CCOCC3)s2)cc1", "hERG current change (%, negative = inhibition) at 10uM": -24}, {"molecule": "COc1ccc(CCNC(=O)CSc2nnc3ccc(-c4ccccn4)nn23)cc1", "hERG current change (%, negative = inhibition) at 10uM": -51.6}, {"molecule": "CSCCC(NC(=O)c1ccc(Cl)cc1Cl)C(=O)NCc1ccccn1", "note": "(stereo not drawn)", "hERG current change (%, negative = inhibition) at 10uM": -8.59}, {"molecule": "Cn1cnnc1SCC(=O)NC1CCCN(Cc2ccc(Cl)cc2)C1", "note": "(stereo not drawn)", "hERG current change (%, negative = inhibition) at 10uM": -0.412}, {"molecule": "Cc1ccc(OCc2cc(C(=O)N3CCC(C(O)C(C)C)CC3)no2)cc1C", "note": "(stereo not drawn)", "hERG current change (%, negative = inhibition) at 10uM": -23.1}, {"molecule": "CSc1nc(N)n2nc(-c3ccc(Cl)cc3)cc2n1", "hERG current change (%, negative = inhibition) at 10uM": 5.44}, {"molecule": "Cc1ccc(CN2CCCC(C(=O)c3sccc3C)C2)o1", "note": "(stereo not drawn)", "hERG current change (%, negative = inhibition) at 10uM": -11}, {"molecule": "CCCCc1cc(O)c(CCCC)c(O)c1", "hERG current change (%, negative = inhibition) at 10uM": -34.1}, {"molecule": "O=C(C1=C[C@H](c2ccc(Br)cc2)C[C@H](OCc2ccc(CO)cc2)O1)N1CCN(Cc2ccc3c(c2)OCO3)CC1", "hERG current change (%, negative = inhibition) at 10uM": -19.8}]}]}
